Where “and” joins values, the source holds several entries; their conditions need not be identical. Equal entries are not always repeated. Some structures have more than one record in an assay (separate samples or runs), and their calls can disagree. Calls of active or inactive are those of the source. The calls were made as follows: active = hit-call score of the fitted dose curve at least 0.9, where 1 is the maximum; inactive = score below 0.9.

This assay in a line: ATG_BRE_CIS: Attagene CIS-FACTORIAL HepG2 Assay for human Bone Morphogenetic Protein (BMP) Response Element (BRE) (AID 2282933). The conditions noted are these: HepG2 BMP response element reporter, Attagene transcription factor profiling; actives raise or lower the signal. On the procedure:
ATG_CIS is a cell-based, multiplexed-readout assay that uses HepG2, a human liver cell line, with measurements taken at 24 hours after chemical dosing in a 24-well plate.ATG_BRE_CIS is one of 52 assay component(s) measured or calculated from the ATG_CIS assay. It is designed to make measurements of mRNA induction, a form of inducible reporter, as detected with fluorescence intensity signals by Reverse transcription polymerase chain reaction (RT-PCR) and Capillary electrophoresis technology.Data from the assay component ATG_BRE_CIS was analyzed into 1 assay endpoint. This assay endpoint, ATG_BRE_CIS, was analyzed with bidirectional fitting relative to DMSO as the negative control and baseline of activity. Using a type of inducible reporter, measures of mRNA for gain or loss-of-signal activity can be used to understand the reporter gene at the transcription factor-level as they relate to the gene SMAD1. Furthermore, this assay endpoint can be referred to as a primary readout, because this assay has produced multiple assay endpoints where this one serves a reporter gene function. To generalize the intended target to other relatable targets, this assay endpoint is annotated to the dna binding intended target family, where the subfamily is Smad protein.
Human liver HepG2 cells are transiently transfected with multiple reporter transcription units (MRTUs) in 6-well plates using FuGene 6 reagent (Roche; 3 ml FuGene/1 mg DNA). The MRTU constructs are regulated by a cis-regulating element (promoter). […] A major difference between the CIS and TRANS system is that in CIS activities of endogenous TFs are measured, whereas the TRANS assay evaluates changes in activities of exogenous, chimeric NR-Gal4 proteins. […] At the end of 24 hour incubation, total RNA was isolated using TriZol reagent (Invitrogen). The isolated RNA is then reverse-transcribed using oligo(dT) primer and Mo-MLV reverse transcriptase (Invitrogen) with DNAse I (Ambion) treatment for 30 min. The one-tenth of the produced cDNA was amplified by PCR using Taq DNA polymerase (Invitrogen) and two reporter sequence-specific primers. The PCR products were fluorescently labeled by primer extension with 6-arboxyfluorescein (6-FAM) 5'-labeled reporter sequence-specific primer (2 min at 95 C, 20 s at 68 C and 10 min at 72 C) and these products were digested with 5U of HpaI (New England Biolabs) for 2h at 37 C. The fragments were purified using Qiaquick PCR columns (Qiagen), analyzed on an ABI 3130xL genetic analyzer (Applied Biosystems) with peak positions identified by using a set of X-rhodamine (ROX)-labeled MapMarker1000 molecular weight standards (BioVentures). The raw capillary electrophoresis data was processed using Attagraph software (Attagene).
Take `C[C@]12CCC(=O)C[C@@H]1CC[C@@H]1[C@@H]2CC[C@]2(C)[C@@H](O)CC[C@@H]12`: the result was inactive; the AC50 (in general, the midpoint of the concentration-response curve, whichever way the signal moves) is 65.4 µM (active) and 87 µM (active).

As to `Cc1cc(=O)[nH]o1`, the call was inactive.

As to `O=C(OC1CCCCC1)c1ccccc1C(=O)OC1CCCCC1`, the half-maximal activity concentration (AC50) is 67.5 µM (active).

Regarding `C[C@@H]1C[C@@H]([C@H](O)CC2CC(=O)NC(=O)C2)C(=O)[C@@H](C)C1`, the AC50 is 16.6 µM (active) and 5.79 µM (active) and 22.8 µM (active); the molecule was called inactive.

For the molecule `N#CCc1ccc(Cl)cc1`, the result was inactive.

`Cc1ccccc1C(=O)Nc1cccc(OC(C)C)c1`: the molecule was classed as inactive.

Take `O=C(Nc1ccc2[nH]ccc2c1)c1cc2cc(F)ccc2n1Cc1cccc(F)c1`: the outcome was inactive.

`CC(C)(C)c1cc(O)ccc1O`: the AC50 is 19.8 µM (active).

Consider `CCOC(=O)CP(=O)(OCC)OCC`, for which the call was inactive.

Consider `Oc1c(I)cc(I)cc1I`, for which the AC50 was 43.2 µM (active).

On to `[O-][Cl+2]([O-])O`, for which the result was inactive.

For the molecule `COc1cc2c(cc1OC)[C@@]13CCN4CC5=CCO[C@H]6CC(=O)N2[C@H]1[C@H]6[C@H]5C[C@H]43`, the molecule was called inactive.

With `O=[N+]([O-])c1c(Cl)c(Cl)cc(Cl)c1Cl`, the outcome was inactive.

For `CC(C#N)CCC#N` (stereo not given), the result was inactive.

Take `O=C1CCCN1`: the call was inactive.

Consider `Nc1cccc2ccccc12`, for which the molecule was classed as inactive.

On to `COc1ccc(C=O)cc1OC`, for which the outcome was inactive.

With `CCNc1nc(NC(C)(C)C)nc(SC)n1`, the outcome was inactive.

`O=C1C2(Cl)C3(Cl)C4(Cl)C(Cl)(Cl)C5(Cl)C3(Cl)C1(Cl)C5(Cl)C24Cl` (stereo not given): the call was inactive.

`O=C/C=C/c1ccccc1`: the outcome was inactive.

Take `CC(C)C1CCC(Cc2ccc(Cl)cc2)C1(O)Cn1cncn1` (stereo not given): the AC50 was 11 µM (active).

In the case of `Cl/C=C\C[N+]12CN3CN(CN(C3)C1)C2`, the AC50 was 19.8 µM (active).

On to `C1CCC(NC2CCCCC2)CC1`, for which the call was inactive.

For `CCCCC(CC)CO[N+](=O)[O-]` (stereo not given), the molecule was called inactive.

As to `CCOP(=S)(OCC)Oc1nc(Cl)c(Cl)cc1Cl`, the AC50 is 65.5 µM (active).

As to `O=C(O)C(F)(F)C(F)(F)C(F)(F)C(F)(F)C(F)(F)C(F)(F)F`, the result was inactive.

For `CCC[CH2][Sn]([CH2]CCC)([CH2]CCC)[O]C(=O)c1ccccc1`, the AC50 is 0.218 µM (active).

Take `CNC`: the molecule was called inactive.

`CCc1ccccc1N`: the molecule was classed as inactive.

Take `O=C(Cl)c1ccc(Cl)cc1`: the result was inactive.

On to `ClCc1cccnc1`, for which the outcome was inactive.

For the molecule `COc1ccc(OC)c(C=O)c1`, the result was inactive.

With `CCCCCCCCSC(=O)Oc1cc(Cl)nnc1-c1ccccc1`, the molecule was called inactive.

With `C(=NC1CCCCC1)=NC1CCCCC1`, the AC50 is 2.69 µM (active).

For the molecule `Clc1ccc(COC(Cn2ccnc2)c2ccc(Cl)cc2Cl)cc1` (stereo not given), the molecule was classed as inactive.

In the case of `O=C(O)Cc1ccccc1`, the outcome was inactive.

In the case of `CCOP(=O)(CN(CCO)CCO)OCC`, the molecule was classed as inactive.

Take `COP(=S)(OC)Oc1ccc(Sc2ccc(OP(=S)(OC)OC)cc2)cc1`: the AC50 was 6.58 µM (active).

For the origin of these results see PubChem BioAssay (EPA / NIEHS).
